Reference: PubChem BioAssay AID372 (MTDP, 2006)
Among all 100,000 compounds or so, about 770 (0.77%) were called active. This is one part of a sample in which actives are shown more often than they occur. Unmarked numbers belong to inactive results. No stated cut-off is given here; in the data, active means inhibition above about 50%; inactive means the rest.

molecular target: Gag-Pol polyprotein (Human immunodeficiency virus type 1 group M subtype B (isolate HXB2)) (UniProt P04585); assay: RNase H inhibition, HIV 1 Gag Pol polyprotein, FRET biochemical assay, screening (AID 372); settings: HIV-1 RT RNase H, FRET RNA/DNA substrate fluorescence; at 10 µM; active compounds read high

| SMILES | inhibition |
| --- | --- |
| CC1=C(C(=O)OCCc2ccccc2)C(c2ccc(Cl)c([N+](=O)[O-])c2)C2=C(CCCC2=O)N1 (stereo not drawn) | 2% |
| COc1cc(C=O)ccc1OCCCCOc1c(C)cc(C)cc1Br | 31% |
| FC(F)(F)Oc1ccc(N=Cc2ccc(Br)s2)cc1 | 8% |
| O=C1/C(=C/c2ccc(-c3ccc(Cl)cc3C(=O)O)o2)Sc2ccccc21 | 21% |
| CCC1CCc2c(sc(NC(=O)c3cc([N+](=O)[O-])ccc3Cl)c2C(N)=O)C1 (stereo not drawn) | 14% |
| Cc1cccc(C2(c3cccc(C)c3)CC2C(=O)Nc2cc([N+](=O)[O-])ccc2O)c1 (stereo not drawn) | 30% |
| COc1ccc(/C=N/NC(=O)c2ccn[nH]2)cc1COc1ccc(Cl)cc1Cl | 5% |
| Fc1ccccc1COc1cccc(/C=N/Nc2ccccc2)c1 | 11% |
| O=c1/c(=C/c2ccc(-c3ccccc3Cl)o2)sc2nc3ccccc3n12 | 3% |
| O=C(Nc1ccc(Cl)c(Cl)c1)OCCOc1cccc(Br)c1 | 44% |
| COc1ccc(-c2nc3cc(NC(=O)c4ccc(C)c([N+](=O)[O-])c4)ccc3o2)cc1OC | 3% |
| N#Cc1cnn(-c2ccc3ccccc3c2)c1N | 5% |
| COC(=O)CN1C(=O)c2cccc3cccc(c23)C1=O | 7% |
| COc1ccc(-c2cccc(=O)o2)cc1 | 0% |
| O=C(/C=C/c1ccc(Cl)cc1)Nc1ccc(-c2nc3ccccc3o2)c(O)c1 | 20% |
| Cc1ccc(C(=O)Nc2ccccc2)cc1[N+](=O)[O-] | 7% |
| Cc1ccc2oc(-c3ccc(NC(=O)c4ccc(Br)cc4)cc3)nc2c1 | 55% (active) |
| COc1ccc(-c2csc(/C(C#N)=C/Nc3ccc(S(=O)(=O)Nc4nccs4)cc3)n2)cc1 | 6% |
| CCOc1ccc(C2=NNC(=O)CC2)cc1 | 10% |
| CC1CC(=O)C2=C(C1)OC(N)=C(C#N)C2c1ccc(C(F)(F)F)cc1 (stereo not drawn) | 2% |
| Cc1nc2ccccn2c1C(=O)N/N=C\c1ccccc1[N+](=O)[O-] | 9% |
| O=C1/C(=C\c2ccc(-c3ccccc3[N+](=O)[O-])o2)SC(=S)N1C1CCS(=O)(=O)C1 (stereo not drawn) | 23% |
| CNC(=O)C(=O)NCCN1CCN(S(=O)(=O)c2ccc([N+](=O)[O-])cc2)CC1 | 0% |
| Cc1ccc(NC(=O)C(=NNc2ccccc2)C(=O)Nc2ccc(C)cc2)cc1 | 0% |

| SMILES | inhibition |
| --- | --- |
| Cc1ccccc1NC1=C(Cl)C(=O)N(c2cccc(C)c2C)C1=O | 9% |
| CCCc1cc2c(-c3ccccc3)cc(=O)oc2cc1OCC | 22% |
| COC(=O)c1ccc(C2N(O)C3CCCCC3N2O)cc1 (stereo not drawn) | 15% |
| Cc1cc(/C=N/NC(N)=S)c(C)n1-c1cccc([N+](=O)[O-])c1 | 52% (active) |
| CCOC(=O)c1c(NC(=O)c2cc(-c3ccc(C)c(C)c3)nc3ccccc23)sc(C(N)=O)c1C | 5% |
| CCc1ccc2[nH]c3nc(NN)nnc3c2c1 | 5% |
| O=C(Cc1ccccc1)Nc1ccncc1 | 11% |
| O=C(Cc1csc(-c2ccccc2)n1)Nc1nccs1 | 0% |
| O=C(/C=C/c1ccc(-c2ccccc2Cl)o1)c1ccc(F)cc1 | 47% |
| CCc1nnc(NC(=O)Nc2ccc(Cl)cc2)s1 | 10% |
| COc1cccc(/C=N\NC(=O)CNc2ccccc2C)c1 | 5% |
| Cc1ccc(Nc2cc(N3CCN(c4ccccc4Cl)CC3)c([N+](=O)[O-])cc2[N+](=O)[O-])cc1 | 13% |
| Cc1cccc(NC(=S)NC(=O)/C=C/c2ccccc2)c1 | 6% |
| Cc1ccccc1-n1c(O)c(/C=C2\C=CC=N2)c(=O)[nH]c1=O | 1% |
| CCc1ccc(/C=C2/SC(=S)N(CCC(=O)O)C2=O)cc1 | 8% |
| CS(=O)(=O)N(Cc1ccc(Cl)cc1)c1ccc(C(=O)N2CCOCC2)cc1 | 8% |
| O=C1C2C3C=CC(CC3)C2C(=O)N1/N=C/c1ccccc1I (stereo not drawn) | 59% (active) |
| O=C(NNC(=O)c1sc2cc(F)ccc2c1Cl)Nc1ccc(Cl)cc1 | 57% (active) |
| CCCn1c(O)c(N=NC(=O)C2COc3cc4ccccc4cc3O2)c2ccccc21 (stereo not drawn) | 34% |
| O=C1C=CC(=O)N1c1cccc(Cl)c1 | 19% |
| CCOC(=O)c1sc(NC(=O)c2ccc(Br)o2)c(C(N)=O)c1C | 0% |
| CCOC(=O)c1c(NC(=O)Cc2cccs2)sc(C(=O)Nc2cc(C(F)(F)F)ccc2Cl)c1C | 16% |
| Clc1cccc(-c2ccc(/C=N/Nc3nc4ccccc4s3)o2)c1 | 4% |
| COC(=O)c1cc(NC(=S)NC(=O)c2ccc(C)cc2)cc(C(=O)OC)c1 | 54% (active) |

| SMILES | inhibition |
| --- | --- |
| COc1ccc(/C=C/c2nc3sc4c(c3c(=O)o2)CCCC4)cc1 | 14% |
| Cc1ccc(C(=O)N2N=C(c3ccc(Cl)cc3)CC2(O)C(F)(F)F)o1 (stereo not drawn) | 20% |
| O=C(c1cccc(Br)c1)N1N=C(c2ccccc2)CC1(O)C(F)(F)F (stereo not drawn) | 50% (active) |
| Cc1cc(=O)oc2c(C)c3occ(-c4ccccc4)c3cc12 | 31% |
| Cc1cc(Oc2cc(NC(=O)c3cc(-c4ccccc4)nc4ccccc34)cc([N+](=O)[O-])c2)ccc1Cl | 0% |
| O=C(Nc1cccc(O)c1)c1cc2nc(-c3ccc(Cl)cc3)cc(C(F)(F)F)n2n1 | 11% |
| O=C(/C(=C/c1ccccc1)c1nc2ccccc2[nH]1)c1ccccc1 | 6% |
| Cc1ccc(OCCCCNC(C)(C)C)c(C)c1 | 2% |
| Nc1nc(CN2C(=O)c3ccccc3C2=O)cs1 | 2% |
| CC(NC(=O)CSCc1ccc(Cl)cc1)c1ccccc1 (stereo not drawn) | 6% |
| COc1cc(-c2nc(-c3ccccc3)c(-c3cc([N+](=O)[O-])ccc3C)[nH]2)cc(OC)c1OC | 33% |
| COc1ccc(/C=C2\SC(=NCc3ccccc3)N(Cc3ccccc3)C2=O)cc1OC | 54% (active) |
| O=Cc1cc(Cl)c(OCc2ccc([N+](=O)[O-])cc2)c(Cl)c1 | 25% |
| Cc1cccc(NC(=O)c2cc(Cl)ccc2Cl)n1 | 54% (active) |
| CCOC(=O)c1c(NC(=S)NC(=O)c2ccccc2)sc2c1CC(C(C)C)OC2 (stereo not drawn) | 12% |
| COc1ccc(/C=C2/SC(=O)N(CNc3ccc(I)cc3)C2=O)cc1 | 6% |
| O=C1NC(=Nc2cccc(O)c2)S/C1=C/C(Cl)=C/c1ccc([N+](=O)[O-])cc1 | 51% (active) |
| COc1ccc(S(=O)(=O)N(CC(=O)Nc2ccc(C(N)=O)cc2)c2ccc(C)cc2)cc1OC | 4% |
| CCCOc1ccccc1/C=N/NC(N)=O | 0% |
| COc1ccc(OC)c(C2C(C(C)=O)=C(O)C(=O)N2CC2CCCO2)c1 (stereo not drawn) | 0% |
| Cc1ccc(N2C(=O)/C(=C/c3ccc(Cl)cc3)SC2=S)cc1C | 5% |
| O=C(N/N=C/c1ccc(O)cc1O)c1cc(Br)cc(Br)c1O | 12% |
| CCN(CC)S(=O)(=O)c1ccc(C(C)(C)C)cc1 | 15% |
| CCOC(=O)C1=C(C)N=c2s/c(=C\c3ccc(-c4cc(C)c(C)c([N+](=O)[O-])c4)o3)c(=O)n2C1c1ccc(N(C)C)cc1 (stereo not drawn) | 56% (active) |

| SMILES | inhibition |
| --- | --- |
| COC(=O)c1c(C)oc2ccc(OS(C)(=O)=O)cc12 | 0% |
| Oc1c(Br)ccc(Cl)c1C=Nc1cccc2nsnc12 | 8% |
| COc1ccc(C(=O)NC(=S)Nc2ccc(C)c(Cl)c2)cc1[N+](=O)[O-] | 5% |
| CC1=NN(c2ccc(S(N)(=O)=O)cc2)C(=O)/C1=C\c1ccc(-c2ccc(Cl)c(C(=O)O)c2)o1 | 6% |
| COc1ccc(/C=C/C(=O)Nc2ncc(Cc3ccccc3Cl)s2)cc1 | 54% (active) |
| COC(=O)C1=C(C(=O)OC)SC(=C2C(=S)C(C)(C)N(C(=O)/C=C/c3ccc(OC)c(OC)c3)c3ccc(C)cc32)S1 | 40% |
| COc1ccc(-c2ccc(/C=C3/C(=O)NN(c4ccc(C)c(Cl)c4)C3=O)o2)c([N+](=O)[O-])c1 | 24% |
| CC1=NN(c2ccc(C)cc2)C(=O)/C1=C/c1ccc(-c2ccc(Cl)c(C(=O)O)c2)o1 | 24% |
| Cc1ccc2nc(-c3ccc(NC(=O)/C=C/c4cccc([N+](=O)[O-])c4)cc3)oc2c1 | 54% (active) |
| Cc1ccc2nc(-c3cccc(NC(=O)c4ccc5ccccc5c4)c3)oc2c1 | 38% |
| NC(=O)c1c(N)sc2c1CCCCCC2 | 20% |
| CCOc1ccc(/C=C2\SC(=S)N(CCC(=O)Nc3cccnc3)C2=O)cc1 | 22% |
| Brc1ccc(-c2nnnn2-c2ccccc2)cc1 | 12% |
| O=C(COC(=O)c1ccccc1I)c1ccc2c(c1)OCCO2 | 57% (active) |
| COC(=O)c1ccccc1NC(=O)c1cccc(C)c1 | 4% |
| Cc1onc(-c2ccccc2Cl)c1C(=O)N1CCN(c2ccc(Cl)cc2[N+](=O)[O-])CC1 | 55% (active) |
| O=C1NC(=O)c2ccc3c4c(ccc1c24)CC3 | 2% |
| Nc1nonc1C(=Nc1ccccc1)NOCc1ccc(Cl)cc1Cl | 32% |
| CCOc1ccc(C(=O)NC(=S)Nc2ccc3oc(-c4ccc(C)cc4)nc3c2)cc1Cl | 10% |
| CCCCCC/C(=N\NC(=O)c1ccncc1)c1ccccc1 | 5% |
| CCCOC(=O)CSc1nc(C)cc(C)c1C#N | 10% |
